A549 tox: A549 cytotoxicity, counter-screen for Nrf2 inhibitors; A549 ARE-Fluc cells, CellTiter-Fluor viability, 18-24 h; Potency, µM (top dose mostly 46 µM), inactives show top-dose activity change, negative = cytotoxicity, most hits filed as inhibitors; hit rate 0.16% among 390,000; AID 504648; further: on the % scale 0 is the no-effect control and ±100 the full control effect
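A549 ARE-Fluc cells in 5% FBS OPTI-MEM, 5000 cells/well, rested 2 h then exposed to compounds in concentration-response for 18-24 h at 37 °C. Viability by CellTiter-Fluor fluorescence (Ex 405/Em 525) after 30 min; luciferase luminescence (BugLite, 15 min, RT) read afterwards.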
Nrf2 inh: Nrf2 pathway inhibition; A549 ARE-Fluc reporter, luciferase luminescence, 18-24 h; Potency, µM (highest dose often 46 µM), inactives show at the top dose activity change, negative = inhibition, hits mostly inhibitors; hit rate 2.1% among 360,000; further: on the % scale 0 is the no-effect control and ±100 the full control effect; nearly all actives have a fitted effect of over 60% in size
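Nrf2 function is reported as luminescence of an ARE-controlled luciferase in A549 cells. Compounds were tested at several concentrations, and a CellTiter-Fluor read on the same wells flagged cytotoxicity.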
ATXN2 expr inh: inhibitors of ATXN2 expression; HEK-293 ATXN2-luciferase reporter, luminescence, 24 h; hit rate 0.72% among 360,000; AID 1745845; Potency, µM (doses to about 57 µM), for inactives: at the highest dose activity change, negative = inhibition, hits mostly inhibitors; further: on the % scale 0 is the no-effect control and ±100 the full control effect; nearly all actives have a fitted effect of over 55% in size
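ATXN2-luciferase reporter cells (luciferase flanked by upstream and downstream ATXN2 gene portions) were treated 24 h at 37 °C with compounds at up to 57 uM. SteadyGlo luminescence gave expression; GF-AFC fluorescence gave viability.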
S2 tox: viability counter-screen for ATXN expression inhibitors; S2 cells (HEK-293 line with an ATXN2-luciferase reporter) viability, CellTiter-Fluor protease fluorescence, 24 h; Potency, µM (highest dose often 56.7 µM), actives largely listed as cytotoxic; hit rate 0.49% among 400,000; further: nearly all actives have a fitted effect of over 40% in size
Nrf2 activator: Nrf2 pathway activation. hit rate 0.31% among 410,000. Potency, µM (doses to about 46.1 µM), without a hit: at the highest dose activation, most hits filed as activators. AREc32 ARE-luciferase reporter (MCF7-derived line), luminescence, 24 h. AID 624171; further: % of control where 0% means no effect; nearly all actives have a fitted effect of over 65% in size
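AREc32 cells carrying an ARE-driven firefly luciferase reporter were seeded at 1000 cells/well in OPTI-MEM with 5% FBS, then exposed to compound for 24 hr at 37 deg C. Luminescence was read with Steady-Glo after 30 min at RT.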
* = called active by the depositor; i = inactive; ? = inconclusive; . = not tested or not shown; ! = not active in a repeat; [ ] = dose if it differs, or a comment. Shown are actives, neighbours in structure and some others; about 2.9% of the full set was active somewhere. The call rests on the fitted dose curve; in most records, active means well fitted curve in the direction sought with a large enough effect; inconclusive means small, poorly fitted or top-dose-only effect, or another doubt; inactive means no such curve, though single readings can be large; an effect the other way counts as inactive or inconclusive. Potency means the concentration at half of the fitted maximal effect.

SMILES	A549 tox	Nrf2 inh	ATXN2 expr inh	S2 tox	Nrf2 activator
Cc1ccc(NC2=C/C(=N/S(=O)(=O)c3cccs3)c3ccccc3C2=O)cc1C	-3%	7%	8%	i	-1%
CCOc1ccc(NC(=O)CN(C)C(=O)CCCOc2ccc(Cl)c(C)c2)cc1OCC	?	21µM*	9%	i	3%
O=C(CSc1cn(CC(=O)N2CCCCC2)c2ccccc12)Nc1ccccc1	9%	.	7%	i	0%
CCOP(=O)(OCC)C(C)(C)NC(=O)Nc1ccc(Cl)c(Cl)c1	2%	23µM*	-16%	i	0%
CC1CCN(C(=O)C(C)OC(=O)c2ccc(S(C)(=O)=O)c([N+](=O)[O-])c2)CC1 (stereo unspecified)	-7%	5%	.	.	.
Cc1cc(C)c(NC(=S)NCCCSC2CCCCC2)c(C)c1	-3%	21µM*	-20%	i	-1%
COc1cccc(NC(=S)NCCC(c2ccccc2)c2ccccc2)c1	9%	.	-19%	i	1%
Cc1ccc(C(=O)Oc2ccc(/C=C3\C(=N)N4N=C(N5CCOCC5)SC4=NC3=O)cc2)cc1	5%	7.3µM*	5%	i	0%
COc1cccc(Sc2nc(N(C)C)ncc2S(=O)(=O)c2ccc(Cl)cc2)c1	-2%	-18%	.	.	.
CCOc1ccc(NC2=CC(=O)C(=O)c3ccccc32)cc1	?	?	-27%	?	-2%
CC1CCN(S(=O)(=O)c2cc3c4c(c2)CC(=O)N4CCC3)CC1	-2%	.	.	.	10%
Cc1cccn2c(=O)c3cc(C#N)c(=O)n(Cc4cccnc4)c3nc12	.	?	-11%	.	0%
CC(=O)Nc1ccc(SCC(=O)c2cc(C)n(-c3ccccc3)c2C)cc1	0%	?	31%	i	3%
COc1ccc(CN(C)C(=O)/C=C/c2ccc(S(=O)(=O)N3CCOCC3)cc2)cc1F	-5%	?	1%	i	3%
Clc1ccsc1-c1csc(-c2cccnc2)n1	?	.	28%	i	2.2µM*
CCOC(=O)/C(=N/Nc1ccccc1)c1csc(Nc2ccccc2)n1	5%[1.84 µM]	?	-3%	?	6%
Cc1c(OCC(=O)NC2CC(C)(C)NC(C)(C)C2)ccc2c1oc(=O)c1ccccc12	-27%	5%	18µM*	?	3%
COc1cc(C(=O)Nc2ccc3nc(N4CCOCC4)sc3c2)cc(OC)c1OC	-3%	-16%	6%	i	3%
CCc1c(C)nc2ncnn2c1N1CCC(C(=O)Nc2ccccc2)CC1	-9%[1.84 µM]	-30%	-28%	i	-1%
COc1cnc(SCCC(F)=C(F)F)[nH]c1=O	1%	-1%	-12%	i	0%
CN(Cc1nccn1C)C(=O)c1cc(COc2ccc3ncccc3c2)on1	-7%	21µM*	-18%	i	0%
O=C(N/N=C/c1c(O)ccc2ccccc12)c1ccc(CO)nc1	-4%	?	4µM*	i	0%
Cc1cccc(CC(Cc2nc3ccccc3[nH]2)c2nc3ccccc3[nH]2)c1 (stereo unspecified)	?	26µM*	?	?	12%
O=S(=O)(O)c1cc(Cl)cc(N=Nc2ccc(O)cc2O)c1O	?	-1%	?	?	11%
COc1ccccc1C(=O)Nc1nc2ccc(S(C)(=O)=O)cc2s1	-15%	?	-15%	?	1%
Cc1ccc(OCCCn2c(C3CC(=O)N(c4cccc(Cl)c4)C3)nc3ccccc32)c(C)c1 (stereo unspecified)	-16%	-29%	-2%	i	-1%
Cc1cc(Br)ccc1NC(=O)CN(C)C(=O)COc1cccc2c1OC(C)(C)C2	0%	21µM*	-4%	i	0%
CCn1c(/C=C/c2ccccc2)nc2ccccc2c1=O	1%	-13%	-3%	i	3.5µM*
C=CCOc1ccc(NC(=O)C(=O)NCCCn2ccnc2)cc1	-1%	-27%	-11%	?	-1%

High-throughput results as filed in PubChem BioAssay.
